In the library only some 18% were active in any assay of this set; here they are far more common.
RORgamma inh – blocks mouse ROR gamma transcriptional activity; P51450; Drosophila S2 Gal4-RORgamma UAS-luciferase reporter, 20 h; Potency, µM (doses to about 53.6 µM), for the others: top-dose activity change, negative = inhibition, hits mostly inhibitors; hit rate 5.4% among 310,000; AID 2551; note: potency is the fitted concentration of half-maximal effect; nearly all actives have a fitted effect of over 60% in size
Target sequence (P51450 whole entry, looked up, the tested form may be a part): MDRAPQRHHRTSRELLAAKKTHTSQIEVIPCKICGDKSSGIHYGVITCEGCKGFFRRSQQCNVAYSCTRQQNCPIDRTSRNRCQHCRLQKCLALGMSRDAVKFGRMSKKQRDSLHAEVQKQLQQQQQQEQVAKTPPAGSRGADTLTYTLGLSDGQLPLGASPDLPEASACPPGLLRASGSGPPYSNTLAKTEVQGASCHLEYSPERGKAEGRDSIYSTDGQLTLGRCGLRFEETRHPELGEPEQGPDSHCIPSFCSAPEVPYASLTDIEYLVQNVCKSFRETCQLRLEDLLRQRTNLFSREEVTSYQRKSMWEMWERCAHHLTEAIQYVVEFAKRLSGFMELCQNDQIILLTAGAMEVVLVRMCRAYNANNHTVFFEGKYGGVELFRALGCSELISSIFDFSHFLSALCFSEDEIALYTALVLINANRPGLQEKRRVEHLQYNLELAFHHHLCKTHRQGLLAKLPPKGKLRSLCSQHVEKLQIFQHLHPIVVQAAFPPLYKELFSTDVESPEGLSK
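Using a luciferase readout, inhibitors were identified by reduced reporter activity in Drosophila cells coexpressing a copper-inducible Gal4–ROR gamma fusion and UAS-driven Photinus luciferase, incubated 20 hr after 700 uM copper sulfate.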
IL-1B inflam inh – inhibitors of inflammasome signaling (IL-1 beta secretion). THP-1 LPS/ATP IL-1B secretion, AlphaLISA, 16 h; hits give low values. activity change, % at 57.5 µM. hit rate 4.7% among 360,000. AID 743279; in the data active = activity change below about -50%; inconclusive = mostly about -30% to -49%
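Secreted IL-1B measured by AlphaLISA bead assay after 16 h compound exposure of THP-1 cells; compounds (final up to 57.5 uM) added 1 h before LPS (250 ng/mL) and ATP (1.25 mM) stimulation; lower signal means less secretion.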
LDHA inh – LDHA (human) enzyme inhibition; P00338; purified LDHA, NADH/diaphorase-resazurin fluorescence; hits give low values; activity change, % (values are at about 110 or 230 µM); hit rate 0.15% among 480,000; in the data active = activity change below about -30%; inconclusive = mostly about -25% to -30%;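 note: plate controls were DMSO wells for no effect and wells without enzyme for full effect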
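Human LDH5 (2 nM) was incubated with 0.06 mM NADH and 0.2 mM pyruvate for 5 min at room temperature in Tris pH 7.4. Remaining NADH was coupled through diaphorase/resazurin, and resorufin fluorescence was read at 0 and 20 min.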
TDP1 cell noCPT – qHTS for Inhibitors of human tyrosyl-DNA phosphodiesterase 1 (TDP1): qHTS in cells in absence of CPT. Potency, µM (top dose mostly 46.2 µM), for the others: at the top dose activity change, negative = growth inhibition, hits mostly inhibitors. DT40 Tdp1-/- hTDP1 cells, no CPT, ATP luminescence, 48 h. hit rate 15% among 420,000. AID 686978, 2013; note: potency is the fitted concentration of half-maximal effect; nearly all actives have a fitted effect of over 55% in size
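Chicken DT40 Tdp1-/- cells complemented with human TDP1, screened without camptothecin (DMSO vehicle only), 400 cells/well. Compounds pin-transferred, cells incubated at 37 °C for at least 48 hr. Growth read as ATP-dependent luminescence (CellTiter-Glo, 30 min at RT).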
Gal4-VP16 FLuc – counter-screen for ROR gamma inhibitors: Gal4-VP16 reporter; Potency, µM (series often up to 53.6 µM), for the others: at the highest dose activity, negative = inhibition, hits mostly inhibitors; hit rate 3.5% among 310,000; Drosophila S2 Gal4-VP16 UAS-luciferase, luminescence, 20 h;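 note: Gal4-VP16 expression switched on by copper sulfate through the metallothionein promoter; potency is the fitted concentration of half-maximal effect; nearly all actives have a fitted effect of over 50% in size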
DT40 TDP1 CPT – growth inhibition of DT40 Tdp1-/-;hTDP1 cells with camptothecin (screen for TDP1 inhibitors); chicken DT40 Tdp1-/-;hTDP1 cells + 20 nM CPT, ATP luminescence, 48 h; Potency, µM (titrated, usually from 46.2 µM), for the others: at the highest dose activity change, negative = growth inhibition, usual class: inhibitors; hit rate 12% among 420,000; AID 686979; note: potency is the fitted concentration of half-maximal effect; nearly all actives have a fitted effect of over 55% in size
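Chicken DT40 Tdp1-/- cells complemented with human TDP1, 400 cells/well, exposed to compounds plus 20 nM camptothecin for at least 48 h at 37 C; viability read as ATP content by CellTiter-Glo luminescence.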
An asterisk follows results filed as active; ? = inconclusive; · = not tested or not shown. Unless noted, calls come from the whole dose curve; as a rule, active = well fitted curve in the direction sought with a large enough effect; inconclusive = small, poorly fitted or top-dose-only effect, or another doubt; inactive = no such curve, though single readings can be large; an effect the other way counts as inactive or inconclusive. Unless noted, % is set by controls: 0 for no effect and ±100 for the full control effect.

SMILES	RORgamma inh	IL-1B inflam inh	LDHA inh	TDP1 cell noCPT	Gal4-VP16 FLuc	DT40 TDP1 CPT
O=C(NCc1ccco1)c1ccc(Cn2c(SCc3ccccc3F)nc3cccnc32)cc1	·	·	0.3	23.1µM*	·	?
CC(C)COC(=O)NCC12C=CC(O1)C1C(=O)N(c3ccc(Cl)cc3)C(=O)C12 (stereo unspecified)	3.98µM*	-19.0	-12.6	18.4µM*	20µM*	16.4µM*
Cc1ccc(NC(=O)NCC2CCN(Cc3cc(C)ccc3Cl)CC2)c(C)c1	3.3%	8.8	-0.1	?	-4.9%	?
COc1cccc(C2c3cc4c(cc3OC(C)(N3CCCC3)C2C)OCO4)c1O (stereo unspecified)	·	-66.0*	13.6	10.3µM*	·	13µM*
Cc1ccc2nc(-c3ccc(NC(=O)c4cccc([N+](=O)[O-])c4C)cc3)oc2c1	·	·	-9.5	·	·	·
CCOc1ccc(-c2nn(-c3ccccc3)cc2C2NC(=O)NC(C)=C2C(=O)OC)cc1 (stereo unspecified)	·	·	0.0	·	·	·
CCn1nc(C)c(Br)c1C(=O)Sc1ccccc1Cl	?	-27.6	-6.6	4.61µM*	-19.5%	3.66µM*
CCOC(=O)c1ccc(NC(=O)CC2Nc3cccc4cccc(c34)NC2=O)cc1 (stereo unspecified)	·	·	25.6	2.59µM*	·	2.59µM*
CC(C)CCNc1nc2c(c(=O)[nH]c(=O)n2C)n1C(C)C	·	·	1.6	·	·	·
COc1ccc(NS(=O)(=O)c2cc(NC(=O)C3CC3)ccc2N2CCOCC2)cc1	2.0%	-3.4	-7.3	-29.1%	-7.0%	-17.2%
CCOC(=O)c1ccc(CN(Cc2ccc(C)cc2)S(=O)(=O)c2cccc([N+](=O)[O-])c2)cc1	-28.8%	22.6	-6.4	?	?	3.6%
COCCN=C1N[C@@H](c2ccc(Br)cc2)C(C(=O)OC)=C(C)N1Cc1ccccc1	-11.7%	?	-7.3	?	-17.0%	?
OCC1OC(n2cnc3c(/C=C(\O)c4ccccc4)ncnc32)C(O)C1O (stereo unspecified)	·	-6.9	2.1	1.46µM*	·	1.3µM*
Cc1cc(C)nc(SCc2ccc(C(=O)NNC(=O)Nc3cccc(Cl)c3)cc2)n1	?	-100.2*	-0.9	13µM*	?	20.6µM*
N#Cc1cccc(NC(=O)c2cc(C3CCCCN3C(=O)c3ccccn3)on2)c1 (stereo unspecified)	·	26.5	-7.3	?	·	23.1µM*
COc1ccc(C(C)=O)cc1CN1C(=O)C(C)ON=C1c1cccc(C(F)(F)F)c1 (stereo unspecified)	·	-22.5	2.2	16.4µM*	·	?
O=C1OC(CN2CCOCC2)CN1N=Cc1ccc([N+](=O)[O-])o1 (stereo unspecified)	·	11.8	0.2	?	·	14.6µM*
COc1cc(F)ccc1S(=O)(=O)N1CCN(C23CC4CC(CC(C4)C2)C3)CC1	2.2%	-24.2	-4.0	-15.0%	1.6%	0.6%
CC1CC(NN(C)C)C(C#N)(C#N)C(C)C1(C#N)C#N (stereo unspecified)	·	·	7.5	·	·	·
CC(=O)Nc1ccc(N=Cc2c(O)ccc3ccccc23)cc1	?	18.5	11.4	10.3%	-2.5%	-0.9%
Cc1cc(C)c(NC(=O)c2ccc(CN3CCc4ccccc4C3)cc2)c(C)c1	19.8%	-16.8	-4.2	11.6µM*	2.6%	16.4µM*
COc1ccc(-c2csc(N(CCCN(C)C)C(=O)c3ccccc3Cl)n2)cc1	·	-72.4*	0.8	?	·	?
COc1cccc(C2=N/C(=C\N(C)C)C(=O)O2)c1	6.0%	-61.0*	-7.8	23.1µM*	-10.8%	?
CCCCCCCCS(=O)CC(O)CCl (stereo unspecified)	·	·	-11.3	·	·	·
CS(=O)(=O)N(Cc1ccco1)CC(O)Cn1cc(C=O)c2ccccc21 (stereo unspecified)	30.2%	3.8	-1.1	-17.2%	-0.2%	?
O=C(O)c1nn(CC(=O)N2CCN(c3ncc(C(F)(F)F)cc3Cl)CC2)c(=O)c2ccccc12	?	-6.1	-9.2	16.4µM*	?	-25.3%
Cc1nn(Cc2ccccc2)c(C)c1C(=O)OCC(=O)c1cc(C)n(CC(F)(F)F)c1C	31.3%	0.0	4.4	25.9µM*	-6.9%	25.9µM*
NCCC12CC3CC(C1)CC(C(=O)O)(C3)C2	·	·	-0.4	·	·	·

From PubChem BioAssay
